From article PMC9838217, “Structure of SALL4 zinc finger domain reveals link between AT-rich DNA binding and Okihiro syndrome”
Where a chain is given by its changes, count along the chain named.

biological target: T1, SALL4 ZFC4 WT (HT-SELEX) (Mus musculus, UniProt Q8BX22 870-940); experiment: HT-SELEX; high values mean tight binding; details: protein: recombinant; vector His6-GST; dsDNA, one strand shown
T1 sequence: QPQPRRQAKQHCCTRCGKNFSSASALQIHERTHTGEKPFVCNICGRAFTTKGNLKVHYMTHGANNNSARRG
How it was run: (§1)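 Purified recombinant mouse SALL4 zinc finger cluster 4 (residues 870–940, 1 µg) was incubated with library DNA (1.5 µg first cycle, 200 ng later) in 100 µl buffer (10 mM Tris–HCl pH 7.5, 50 mM NaCl, poly(dI-dC), DTT) for 10 min at room temperature. Ni2+ bead-captured complexes were washed, PCR-amplified and reselected for up to 6 cycles, in triplicate, then MiSeq-sequenced and scanned for 6-mers. Binding signal is each canonical k-mer's read fraction as fold change versus the initial random library.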

Sequence | binding signal [fold-change vs cycle 0]
GGTTTA | 1.2 ± 0.0627
CACATA | 1.22 ± 0.0607
TACAGA | 1.3 ± 0.0338
AAAGAA | 1.95 ± 0.101
CATCAA | 1.23 ± 0.0349
CCACGA | 0.33 ± 0.0384
AGGTAT | 1.44 ± 0.0737
AGTACC | 0.813 ± 0.0272
TATATA | 5.68 ± 0.781
ATCGCA | 0.515 ± 0.00556
GCACAA | 0.447 ± 0.00967
GTATCA | 1.39 ± 0.0637
ACAATC | 1.25 ± 0.051
ACACGG | 0.354 ± 0.0115
CCCAAG | 0.456 ± 0.0184
ATAGCC | 0.53 ± 0.0341
CTTGTC | 0.741 ± 0.0177
GACTAA | 1.21 ± 0.0577
TAGCTA | 1.22 ± 0.05
GCCAAA | 0.353 ± 0.00667

Sequence | binding signal [fold-change vs cycle 0]
TCGTCA | 0.675 ± 0.0174
GATTGC | 0.641 ± 0.0324
CCAGTA | 0.785 ± 0.049
ATGCTA | 1.28 ± 0.0551
TGGTAA | 1.41 ± 0.0525
ACATTC | 1.29 ± 0.0367
CCAACA | 0.656 ± 0.00995
AAAGGA | 1.36 ± 0.0473
CGACTA | 0.59 ± 0.0236
GATAGA | 1.32 ± 0.045
CTATAC | 1.32 ± 0.0145
AGTTTC | 1.25 ± 0.0447
GGGGTA | 0.484 ± 0.0383
TACCAA | 1.27 ± 0.0357
CAAATC | 1.1 ± 0.0172
ACACAT | 1.25 ± 0.0206
GGGTAA | 0.818 ± 0.0379
CCAACC | 0.393 ± 0.0262
AGTACA | 1.29 ± 0.0355
ATCTCG | 0.777 ± 0.0506

biological target: T2, SALL4 ZFC4 R900W (HT-SELEX) (Mus musculus, UniProt Q8BX22 870-940, R900W); experiment: HT-SELEX; high values mean tight binding; details: protein: recombinant; vector His6-GST; dsDNA, one strand shown
T2 sequence: T1 sequence with R31W
How it was run: as §1

Sequence | binding signal [fold-change vs cycle 0]
GGTTTA | 1.28 ± 0.0514
CACATA | 1.28 ± 0.0534
TACAGA | 1.38 ± 0.0448
AAAGAA | 2.12 ± 0.151
CATCAA | 1.37 ± 0.0542
CCACGA | 0.407 ± 0.011
AGGTAT | 1.54 ± 0.0608
AGTACC | 0.947 ± 0.0311
TATATA | 2.55 ± 0.233
ATCGCA | 0.522 ± 0.0161
GCACAA | 0.507 ± 0.00524
GTATCA | 1.4 ± 0.0395
ACAATC | 1.38 ± 0.0687
ACACGG | 0.455 ± 0.00764
CCCAAG | 0.532 ± 0.00725
ATAGCC | 0.6236 ± 0.00564
CTTGTC | 0.888 ± 0.0216
GACTAA | 1.39 ± 0.093
TAGCTA | 1.3 ± 0.064
GCCAAA | 0.404 ± 0.0166

Sequence | binding signal [fold-change vs cycle 0]
TCGTCA | 0.765 ± 0.0313
GATTGC | 0.711 ± 0.00883
CCAGTA | 0.922 ± 0.0301
ATGCTA | 1.34 ± 0.0761
TGGTAA | 1.47 ± 0.055
ACATTC | 1.44 ± 0.0794
CCAACA | 0.739 ± 0.0191
AAAGGA | 1.57 ± 0.109
CGACTA | 0.656 ± 0.0311
GATAGA | 1.46 ± 0.0749
CTATAC | 1.46 ± 0.0569
AGTTTC | 1.33 ± 0.0345
GGGGTA | 0.541 ± 0.0115
TACCAA | 1.33 ± 0.0163
CAAATC | 1.18 ± 0.0162
ACACAT | 1.33 ± 0.0439
GGGTAA | 0.955 ± 0.0325
CCAACC | 0.466 ± 0.0254
AGTACA | 1.43 ± 0.0834
ATCTCG | 0.837 ± 0.0514

biological target: T3, SALL4 ZFC4 G921D (HT-SELEX) (Mus musculus, UniProt Q8BX22 870-940, G921D); experiment: HT-SELEX; high values mean tight binding; details: protein: recombinant; vector His6-GST; dsDNA, one strand shown
T3 sequence: T1 sequence with G52D
How it was run: as §1

Sequence | binding signal [fold-change vs cycle 0]
GGTTTA | 1.24 ± 0.0515
CACATA | 1.25 ± 0.0582
TACAGA | 1.33 ± 0.0789
AAAGAA | 1.8 ± 0.181
CATCAA | 1.32 ± 0.0556
CCACGA | 0.515 ± 0.0508
AGGTAT | 1.47 ± 0.0842
AGTACC | 0.981 ± 0.037
TATATA | 2.17 ± 0.291
ATCGCA | 0.667 ± 0.0619
GCACAA | 0.634 ± 0.0509
GTATCA | 1.38 ± 0.0408
ACAATC | 1.36 ± 0.0869
ACACGG | 0.548 ± 0.0679
CCCAAG | 0.619 ± 0.0423
ATAGCC | 0.747 ± 0.062
CTTGTC | 0.915 ± 0.0332
GACTAA | 1.3 ± 0.0798
TAGCTA | 1.29 ± 0.0827
GCCAAA | 0.545 ± 0.0739

Sequence | binding signal [fold-change vs cycle 0]
TCGTCA | 0.852 ± 0.012
GATTGC | 0.817 ± 0.0343
CCAGTA | 0.962 ± 0.0332
ATGCTA | 1.31 ± 0.0688
TGGTAA | 1.4 ± 0.0814
ACATTC | 1.37 ± 0.0959
CCAACA | 0.817 ± 0.0303
AAAGGA | 1.44 ± 0.105
CGACTA | 0.777 ± 0.0234
GATAGA | 1.38 ± 0.128
CTATAC | 1.37 ± 0.0569
AGTTTC | 1.3 ± 0.112
GGGGTA | 0.611 ± 0.0687
TACCAA | 1.32 ± 0.055
CAAATC | 1.21 ± 0.0283
ACACAT | 1.32 ± 0.0216
GGGTAA | 0.918 ± 0.0131
CCAACC | 0.565 ± 0.0588
AGTACA | 1.35 ± 0.0882
ATCTCG | 0.933 ± 0.0422
